# Screening data (PubChem BioAssay)
# S1P2 ag – S1P2 receptor agonists, primary screen, cell-based; AID 729, 2007; S1P2-expressing cell line, agonist reporter read-out; activation, % at 4.5 µM; 97,000 tested, 0.46% active; in the data active = activation above about 16%;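 also: 0% = vehicle low control and 100% = maximal reference agonist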
# Target sequence (O95136 whole entry, looked up): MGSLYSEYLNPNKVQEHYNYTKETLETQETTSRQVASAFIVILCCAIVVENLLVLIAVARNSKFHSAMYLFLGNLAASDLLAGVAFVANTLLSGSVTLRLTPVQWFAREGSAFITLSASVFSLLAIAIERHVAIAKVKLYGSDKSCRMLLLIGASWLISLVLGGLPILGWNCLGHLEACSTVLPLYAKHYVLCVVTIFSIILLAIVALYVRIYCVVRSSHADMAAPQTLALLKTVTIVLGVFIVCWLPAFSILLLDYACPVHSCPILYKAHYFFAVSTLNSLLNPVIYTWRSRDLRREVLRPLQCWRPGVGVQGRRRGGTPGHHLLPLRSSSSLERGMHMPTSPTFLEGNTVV
# GALR2 antag – GALR2 antagonists in receptor-expressing cells, primary screen | antagonist mode | Galanin receptor type 2 (Homo sapiens), O43603 | 140,000 tested, 0.39% active | inhibition, % at 4 µM | AID 828, 2007; in the data active = inhibition above about 27%;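 also: cells stimulated with galanin 1-16 at roughly its EC80; 0% = agonist challenge control and 100% = basal control without agonist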
# S1P2 blocker – human S1P2 receptor antagonists, primary screen, cell-based | Sphingosine 1-phosphate receptor 2 (Homo sapiens), O95136 | inhibition, % at 5 µM | 97,000 tested, 0.21% active | cell-based S1P2 antagonist assay, inhibition at 5 uM; in the data active = inhibition above about 45%;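 also: CRE beta-lactamase reporter cells expressing human S1P2 stimulated with S1P; 0% = agonist at EC80 alone and 100% = agonist plus reference antagonist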
# GALR2 agonist – GALR2 receptor agonists, primary screen, cell-based. activation, % (test concentration not listed). GALR2-expressing cells, agonist activation read-out. 140,000 tested, 0.48% active; in the data active = activation above about 5%, passing the limit was not always enough;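 also: 0% = vehicle buffer wells and 100% = reference agonist at full effect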
# Active calls of the source: *; / = no result given. A selection: hits, their analogues and other compounds. The true share with any hit is near 1.1%.
SMILES,S1P2 ag,GALR2 antag,S1P2 blocker,GALR2 agonist
O=C(O)CNS(=O)(=O)c1ccc(Br)s1,/,8.8,/,-1.1
CN(C)S(=O)(=O)c1cccc(-c2nn(-c3ccccc3)cc2/C=C(\C#N)c2nc3ccccc3[nH]2)c1,/,-6.8,/,7.3*
CCNC(=O)NC(=O)C(C)OC(=O)CCCSc1nc2ccccc2s1 (stereo not drawn),/,-0.1,/,-0.2
Cc1ccc(CNC(=O)CCNC(=O)c2ccco2)cc1,869.1*,-3.5,-10.7,-1.6
Cc1ccc(C2CC(c3ccccc3)=NN2c2ccccc2)o1 (stereo not drawn),/,-8.7,/,7.1*
COC(=O)c1cc2c(=O)n3ccccc3nc2n(C(C)C)c1=N,18.9*,-3.6,-31.8,17.3*
Cc1cc(C)cc(Oc2nc(C(F)(F)F)nc3ccccc23)c1,17.9*,-3.5,-33.5,-1.7
CCn1c(/C=C/c2c(C)[nH]c3ccccc23)nc2ccccc2c1=O,/,7.1,/,7.3*
CC(O)C1C(=O)OC2(C)CC(C)(C)NC(=S)N12 (stereo not drawn),44.0*,24.1,-2.5,-2.9
CC(NC(=O)c1ccccc1)c1nc2ccccc2n1Cc1ccccc1F (stereo not drawn),-1.7,4.9,4.8,-1.3
COc1cc(-c2nnc(COC(=O)c3cc(C)nc4ccc(C)cc34)o2)cc(OC)c1OC,27.4*,-24.5,-37.2,0.5
Cc1ccc2nc(-c3sc4nc(C)ccc4c3N)[nH]c2c1,-2.8,24.0,-21.0,0.9
COc1cccc(CNC(=O)Cc2nc3nc(C)cc(C)n3n2)c1,/,-9.5,/,0.5
O=C(c1ccc(F)cc1)C(CN1CCOCC1)c1ccccc1 (stereo not drawn),-12.8,31.7*,28.1,-1.2
O=C(c1cc2ccccc2o1)N1CCN(c2ccccc2Cl)CC1,-4.1,-6.1,9.9,-0.6
Cc1cc(NCCOCCO)n2ncc(-c3ccc(Cl)cc3)c2n1,17.6*,-6.7,-41.7,-1.0
O=C(O)CCC(=O)N1CCN(c2nc(-c3ccccc3Cl)c3cc(Br)ccc3n2)CC1,16.4*,8.6,-14.9,9.6
CC(C)COc1cccc(C(=O)NC(=S)Nc2cccc(NC(=O)c3ccccc3Cl)c2)c1,/,-5.3,/,-1.2
O=C(Nc1nc(N2C(=O)c3ccccc3C2=O)n(-c2ccccc2)n1)c1ccc(Cl)cc1,-7.3,0.0,4.2,-2.9
Clc1ccc(Nc2nc3ccccc3n3nnnc23)cc1,1.3,-7.0,-9.3,-1.1
CCCCCCn1c(SCC(=O)c2c(N)n(C)c(=O)n(C)c2=O)nc2ccccc21,-3.5,2.5,-28.6,-1.5
CC(C)c1ccc2[nH]c(O)c(N=NC(=O)c3ccc(CSc4nncn4C)cc3)c2c1,/,-1.2,/,5.1*
COc1ccc(/C=c2\sc3nc(-c4ccccc4)c(-c4ccccc4)n3c2=O)cc1OC,22.5*,-13.9,-3.2,-1.9
Cc1cc(C(=O)CN2C(=O)NC3(CCCc4ccccc43)C2=O)c(C)n1Cc1ccccc1 (stereo not drawn),8.7,-0.1,-22.4,-0.9
COc1ccc(/C=C/C(=O)Nc2ccc(OC)nc2)cc1,/,8.3,/,-0.7
SMILES,S1P2 ag,GALR2 antag,S1P2 blocker,GALR2 agonist
C#CCSc1nc(-c2ccccc2)cc(C(F)(F)F)c1C#N,-1.7,6.1,-3.5,-0.8
c1ccc2[nH]c(CSc3ncnc4c3oc3ccccc34)nc2c1,31.6*,4.4,-28.0,0.7
Cc1ccc(-c2cc(C(=O)N/N=C/C=C/c3ccccc3)n[nH]2)s1,/,1.2,/,-0.6
COc1cc(-c2nnc3n2N=C(c2ccccc2)CS3)cc(OC)c1OC,34.3*,-6.8,-25.9,1.3
Cc1ccc2nc(/C(C#N)=C\c3cc(C)n(-c4cccc([N+](=O)[O-])c4)c3C)[nH]c2c1,16.9*,-2.9,-40.0,2.3
CC(C)n1c(=N)c(C(=O)NCCc2ccccc2)cc2c(=O)n3ccccc3nc21,94.4*,-21.9,-68.3,17.5*
Cc1nn(-c2ccccc2)c(Cl)c1/C=N/Nc1nc2ccccc2[nH]1,/,12.6,/,5.5*
CC(/C=N/NC(=O)c1n[nH]c2c1CCC2)=C\c1ccccc1,-3.1,20.6,-0.2,2.0
Cn1c(Cl)c(C(=O)Nc2ccc(Cl)cc2)c2ccccc21,-3.5,19.6,3.7,-3.2
COc1ccc(Cn2c(N)c(C#N)c3nc4ccccc4nc32)cc1OC,21.0*,-9.3,-85.1,2.6
CCOc1ncccc1C(=O)OCC(=O)Nc1cc(C)ccc1C,20.7*,7.2,-0.5,-3.1
CC1=C(C)C(=O)N(c2ccccn2)C1=O,-11.8,1.6,18.7,1.0
CNC(=O)C12CC3CC(CC(Cl)(C3)C1)C2,/,11.4,/,-1.8
CCCn1nc(NC(=O)c2cccs2)c2cc3ccccc3nc21,5.5,23.8,9.9,2.0
Cc1ccc(S(=O)(=O)N/N=C/c2cccc([N+](=O)[O-])c2)cc1,/,2.9,/,-0.5
Nn1c(SCc2cccc(C(F)(F)F)c2)nnc1-c1ccco1,-10.9,-15.9,2.0,-1.8
CCCCCCOC(=O)C(C#N)c1nc2ccccc2nc1N1CCOCC1 (stereo not drawn),-0.5,-1.8,65.9*,-0.8
CNc1nc(Sc2ccc(C)cc2)cc(C(F)(F)F)n1,2.0,-3.1,-34.5,1.3
COC(=O)c1cn[nH]c1NC(=S)Nc1ccccc1C,56.7*,-3.4,-1.0,-0.1
CCN(CC)c1ccc2cc(C=O)c(=O)oc2c1,6.8,0.4,-4.1,2.4
c1ccc2c(c1)[nH]c1c(N3CCCC3)ncnc12,-1.3,21.1,23.2,-0.2
COCCCn1c(=NC(=O)c2ccncc2)c(C#N)cc2c(=O)n3cccc(C)c3nc21,/,-12.6,/,5.6*
COc1ccccc1N1C(=O)C2C(c3ccccc3F)NN(C(=O)c3ccc(C)cc3)C2C1=O (stereo not drawn),/,2.8,/,-2.0
Cc1nc(CCNC(=O)Cc2ccc(Cl)cc2)cs1,33.9*,12.8,10.0,-2.5
CCOC(=O)c1sc(Nc2nc3c(OC)cccc3s2)nc1C,/,-3.0,/,46.0*
SMILES,S1P2 ag,GALR2 antag,S1P2 blocker,GALR2 agonist
Nc1nc(Br)c2c(F)cccc2c1-c1ccc(Cl)cc1,38.4*,7.1,-8.1,13.4*
O=C(/C=C/c1cccc([N+](=O)[O-])c1)Nc1cccc(NC(=O)c2cccs2)c1,/,11.4,/,-3.1
O=C(COc1ccc(Cl)cc1Br)NNC(=O)C(=O)N1CCCCC1,-4.9,3.2,-11.7,21.1*
COc1ccccc1-c1nnc2n1N=C(C(C)(C)C)CS2,-4.8,-7.0,-0.3,0.4
CCN(CC)c1ccc2cc(C(N)=O)c(=O)oc2c1,20.5*,-5.5,-7.4,1.2
Clc1ccc(CO/N=C2\CCCc3nonc32)c(Cl)c1,/,7.9,/,0.6
Cc1ccc(S(=O)(=O)N/N=C/c2cc(Br)c(C)o2)cc1,26.9*,6.4,-6.6,-0.3
COc1c(S(=O)(=O)n2nc(C)cc2C)ccc(Cl)c1Cl,-3.1,-11.9,5.1,0.9
CC(=O)NCCn1c(SCc2cc(=O)n3cc(Cl)ccc3n2)nc2ccccc2c1=O,22.2*,2.8,-37.4,-2.1
